From PubChem BioAssay
12-hLO inh: blocks human 12-lipoxygenase activity | P18054 | purified 12-hLO, xylenol orange hydroperoxide absorbance | Potency, µM (series often up to 57.1 µM), actives largely listed as inhibitors | 150,000 tested, 0.12% active | AID 1452; further: nearly all actives have a fitted effect of over 55% in size
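Hydroperoxide formation by human 12-lipoxygenase from 40 uM arachidonic acid was followed colorimetrically via ferric-xylenol orange complex, using the 573/405 nm absorbance ratio. Enzyme concentration was 150 nM, with 30 min reaction at room temperature.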
GLA inh pH 4.5: inhibitors of human alpha-galactosidase A at pH 4.5; activity change, negative = inhibition, % at 105 µM; purified enzyme, 4-MU-alpha-Gal fluorescence, pH 4.5; P06280; 230,000 tested, under 10 active
Target sequence (P06280 whole entry, looked up): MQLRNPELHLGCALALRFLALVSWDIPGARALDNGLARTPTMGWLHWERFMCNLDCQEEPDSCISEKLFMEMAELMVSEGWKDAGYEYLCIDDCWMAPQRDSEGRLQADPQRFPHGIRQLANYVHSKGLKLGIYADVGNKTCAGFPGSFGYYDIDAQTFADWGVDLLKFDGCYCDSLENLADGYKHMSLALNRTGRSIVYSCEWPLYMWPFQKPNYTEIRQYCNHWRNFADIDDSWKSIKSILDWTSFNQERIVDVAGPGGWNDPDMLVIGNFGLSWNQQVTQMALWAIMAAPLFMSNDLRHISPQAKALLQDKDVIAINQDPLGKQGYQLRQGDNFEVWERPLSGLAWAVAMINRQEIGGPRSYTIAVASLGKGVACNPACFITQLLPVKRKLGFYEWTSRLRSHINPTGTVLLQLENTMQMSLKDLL
PNC inhibitor: perinucleolar compartment assembly inhibition; PC3M PTB-GFP, PNC prevalence imaging, 16 h; active compounds read low; activity change (PNC), negative = inhibition, % at 10 µM; 140,000 tested, 3.1% active; AID 2417;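 active means readout at or below -70, meaning at least 70% loss of cells showing the perinucleolar compartment, a nuclear body marking cancer cells; inconclusive means readout between -30 and a set limit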
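PC3M cells stably expressing PTB-GFP, 750–1000 cells/well, treated 16 h at 37 °C with compound (23 nl of library stock), in duplicate. After paraformaldehyde fixation and Hoechst stain, imaged at 20x; PNC prevalence scored by image analysis.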
ALDH1A1 inh: inhibitors of human aldehyde dehydrogenase 1A1 | P00352 | Purified ALDH1A1, NADH fluorescence, propionaldehyde substrate | Potency, µM (series often up to 75.3 µM), actives largely listed as inhibitors | 220,000 tested, 7.3% active | AID 1030; active means well fitted inhibition curve with a large enough effect, not every such curve was filed as active; inconclusive means small, poorly fitted or top-dose-only effect, or another doubt; inactive means no such curve, though single readings can be large or run the other way
aGal spleen mod: inhibitors or activators of human alpha-galactosidase in spleen homogenate. 240,000 tested, 0.008% active. P06280. Potency, µM (top dose mostly 80 µM), actives largely listed as inhibitors. human spleen homogenate, 4MU-alpha-Gal fluorescence, 40 min
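Human spleen homogenate (1 ug) as enzyme source, 4-methylumbelliferyl-alpha-D-galactopyranoside 1 mM final, citrate/phosphate pH 5.0 with 0.01% Tween-20. Compounds 40 min at 37C, NaOH/glycine stop; fluorescence Ex 365/Em 440, Hill-fit AC50.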
HPGD inh: HPGD (human) dehydrogenase inhibition | purified HPGD, NADH fluorescence kinetic, PGE2 substrate | Potency, µM, hits mostly inhibitors | 150,000 tested, 4.3% active; active means well fitted inhibition curve with a large enough effect, not every such curve was filed as active; inconclusive means small, poorly fitted or top-dose-only effect, or another doubt; inactive means no such curve, though single readings can be large or run the other way
Target sequence (P15428 whole entry, looked up): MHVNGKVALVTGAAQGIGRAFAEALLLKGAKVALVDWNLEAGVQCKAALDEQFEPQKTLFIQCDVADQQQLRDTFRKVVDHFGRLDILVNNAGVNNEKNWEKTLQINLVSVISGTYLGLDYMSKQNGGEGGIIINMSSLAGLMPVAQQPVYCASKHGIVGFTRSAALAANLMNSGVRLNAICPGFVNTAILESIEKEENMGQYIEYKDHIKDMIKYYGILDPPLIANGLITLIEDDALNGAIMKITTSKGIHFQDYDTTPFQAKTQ
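20 nM HPGD preincubated 15 min at room temperature with compound in 50 mM Tris-HCl pH 8, 0.01% Tween 20. Started with 1 mM NAD+ and 30 uM prostaglandin E2; NADH fluorescence (360/450 nm) read 5 times over 30-s intervals, last minus first.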
Large screens that a line does not name were inactive. Shown are actives, neighbours in structure and some others; about 10% of the full set was active somewhere. Unless noted, the call rests on the fitted dose curve; in most records, active means well fitted curve in the direction sought with a large enough effect; inconclusive means small, poorly fitted or top-dose-only effect, or another doubt; inactive means no such curve, though single readings can be large; an effect the other way counts as inactive or inconclusive.

C=C1CC2C(=O)N(Cc3ccccc3)C(C(=O)O)C1N2C(=O)OC(C)(C)C (configuration not stated)	none (no result: 12-hLO inh, GLA inh pH 4.5, PNC inhibitor, ALDH1A1 inh, HPGD inh)
CN(C)c1nc(-c2cccc(NS(C)(=O)=O)c2)nc2ccccc12	none (no result: 12-hLO inh, GLA inh pH 4.5, PNC inhibitor, HPGD inh)
CCOC(=O)C1=C(C)OC(N)=C(C#N)C1c1ccccc1 (configuration not stated)	ALDH1A1 inh 22µM (no result: 12-hLO inh, PNC inhibitor, HPGD inh)
Cc1ccc(C2C(C(=O)c3cc4ccccc4o3)=C(O)C(=O)N2CCN2CCOCC2)o1 (configuration not stated)	ALDH1A1 inh 14.1µM
O=C(CSc1nc(-c2ccco2)cc(C(F)(F)F)n1)N1CCN(c2ccc(Cl)cc2)CC1	none
O=C1c2cccnc2C(Nc2ccc(F)c(Cl)c2)N1Cc1cccs1 (configuration not stated)	ALDH1A1 inh 11.2µM (no result: 12-hLO inh, PNC inhibitor, HPGD inh)
COc1ccccc1/C=C/C=N/n1c(-c2ccc(F)cc2)n[nH]c1=S	ALDH1A1 inh inconclusive (no result: 12-hLO inh, PNC inhibitor, HPGD inh)
CCOCCCNC(=S)Nc1ccc(S(N)(=O)=O)cc1	HPGD inh 14µM
CC(=O)c1cccc(Nc2nc(-c3cccc([N+](=O)[O-])c3)cs2)c1	PNC inhibitor -85, ALDH1A1 inh inconclusive
COC(=O)C1=C(C)N(Cc2ccccc2)[C@]23O[C@](C(=O)OC)(C(=O)N2C1c1ccccc1)C(C(=O)OC)C3C(=O)OC (some centres not stated)	none (no result: 12-hLO inh, GLA inh pH 4.5, PNC inhibitor, HPGD inh)
COc1ccc(NC(=S)N/C(=N/S(=O)(=O)c2ccc(C)cc2)c2ccccc2)cc1	ALDH1A1 inh inconclusive (no result: 12-hLO inh, PNC inhibitor, HPGD inh)
COc1cc([C@H]2Oc3cc([C@H]4Oc5cc(O)cc(O)c5C(=O)[C@@H]4O)ccc3O[C@@H]2CO)ccc1O	ALDH1A1 inh 14µM (no result: GLA inh pH 4.5, PNC inhibitor)
COc1ccc(N=C2C(=Nc3ccc(OC)cc3)N(c3ccccc3)C(=S)N2C(=O)c2ccc(Cl)cc2)cc1	PNC inhibitor -100.0, ALDH1A1 inh inconclusive
O=c1oc2ccccc2c(NCc2cccc(F)c2)c1[N+](=O)[O-]	ALDH1A1 inh 25.1µM, HPGD inh 20µM
C=C[C@](C)(O)CCC1C(=C)CC(OC(C)=O)C2C(C)(C)CCCC12C (some centres not stated)	none (no result: PNC inhibitor)
CC(=O)Nc1ccc(SCCN2CCN(C)CCC2=O)cc1	none (no result: 12-hLO inh, GLA inh pH 4.5, PNC inhibitor, ALDH1A1 inh, HPGD inh)
CCNC(=O)c1cc2c(=O)n3cccc(C)c3nc2n(CCc2ccccc2)c1=N	PNC inhibitor inconclusive, ALDH1A1 inh inconclusive, HPGD inh inconclusive
O=C(CCN1CCN(Cc2ccccc2)CC1)Nc1ccccc1Cl	none
CC[C@@H](C)C(N)C(=O)O (some centres not stated)	none (no result: 12-hLO inh, GLA inh pH 4.5, PNC inhibitor, ALDH1A1 inh, HPGD inh)
CCCn1c(-c2ccc(F)cc2)nc2c(N3CCCN(Cc4ccccc4)CC3)nc(C)nc21	ALDH1A1 inh inconclusive, HPGD inh inconclusive (no result: PNC inhibitor)
Cn1c(=O)[nH]c(=O)c2c1nc(SCCN1CCOCC1)n2CCCc1ccccc1	PNC inhibitor inconclusive, HPGD inh 35µM
Cc1ccc(C(=O)/C=C/C(=O)c2ccc(C)cc2)cc1	ALDH1A1 inh 0.891µM (no result: 12-hLO inh, PNC inhibitor, HPGD inh)
CSc1nc(N)nc(SCC(=O)C(C)(C)C)c1C#N	ALDH1A1 inh inconclusive, HPGD inh 12.6µM
CCCn1ncc(CN2CCN(Cc3ccc(C)o3)C(CCO)C2)c1C (configuration not stated)	none (no result: 12-hLO inh, PNC inhibitor, ALDH1A1 inh, HPGD inh)
COc1cccc2c1C(=O)c1c(O)c3c(c(O)c1C2=O)C[C@@](O)(C(C)=O)C[C@@H]3O[C@H]1C[C@H](N)[C@H](O)[C@H](C)O1	PNC inhibitor -114.6, ALDH1A1 inh inconclusive
CCOc1ccc(OCCSc2nnnn2C2CCCCC2)cc1	ALDH1A1 inh 16µM
COc1ccc(Oc2ncc3nc(-c4cc(F)cc(F)c4)c(=O)n(C)c3n2)cc1	ALDH1A1 inh inconclusive, HPGD inh inconclusive (no result: GLA inh pH 4.5, PNC inhibitor)
CC(=O)c1cccc([N+](=O)[O-])c1	ALDH1A1 inh 28µM (no result: GLA inh pH 4.5, PNC inhibitor)
CN(C)c1ccc(/C=[N+](\[O-])C2N(c3ccccc3)C(=S)SC2(C)C)cc1 (configuration not stated)	ALDH1A1 inh 22µM
N#Cc1ccc(CSc2nc(-c3cccs3)c3c(c2C(=O)O)CCCC3)cc1	ALDH1A1 inh inconclusive, HPGD inh 18µM (no result: GLA inh pH 4.5, PNC inhibitor, aGal spleen mod)
Cc1ccc2[nH]c3c(c2c1)CN(C(=O)CN1CCCc2ccccc21)CC3	ALDH1A1 inh 2.8µM, HPGD inh 22µM
[O-]/[N+](=C/c1ccc(F)cc1)c1ccccc1	ALDH1A1 inh inconclusive
CN(C)C(=O)c1ccc(-c2ccc3ncnc(N4CCNCC4)c3c2)cc1	none (no result: 12-hLO inh, GLA inh pH 4.5, PNC inhibitor, HPGD inh)
CCCCNc1nc(C)nc2c1nc(-c1ccccc1)n2C(C)CCCN(CC)CC (configuration not stated)	ALDH1A1 inh inconclusive, HPGD inh inconclusive (no result: PNC inhibitor)
CC(=O)c1ccc(Sc2nnnn2-c2ccccc2)c([N+](=O)[O-])c1	ALDH1A1 inh 15.8µM
O=C(CNc1ccc(Br)cc1)NNC1=NCCC1	PNC inhibitor -113
NC(=O)c1ccc[n+]([C@@H]2OC(COP(=O)([O-])OP(=O)(O)OCC3OC(n4cnc5c(N)ncnc54)C(O)C3O)C(O)C2O)c1 (some centres not stated)	none (no result: PNC inhibitor)
COc1ccc(CCNC(=O)c2ccc(CNS(=O)(=O)c3ccccc3)cc2)cc1OC	ALDH1A1 inh 2.5µM
NC1=NC(S)C2N=CN=C2N1 (configuration not stated)	ALDH1A1 inh inconclusive, HPGD inh inconclusive (no result: GLA inh pH 4.5, PNC inhibitor)
CC1CN(C2CCN(S(=O)(=O)c3ccc4ccccc4c3)CC2)CC(C)O1 (configuration not stated)	ALDH1A1 inh 14µM (no result: HPGD inh)
CCC(C(=O)NCCN1CCN(C)CC1)n1c(C)c2cnn(-c3ccccc3)c(=O)c2c1C (configuration not stated)	ALDH1A1 inh 22.4µM
CC(=O)Oc1ccccc1N(C(C)=O)S(=O)(=O)c1ccc2ccccc2c1	none (no result: 12-hLO inh, PNC inhibitor, HPGD inh)
c1ccc(N=Nc2cn[nH]c2-c2ccco2)cc1	none (no result: 12-hLO inh, PNC inhibitor, HPGD inh)
COc1ccccc1N1CCN(C(=O)CSc2nc(-c3ccco3)cc(C(F)(F)F)n2)CC1	ALDH1A1 inh 7.94µM
COc1ccc(C(c2sc3nc(C)nn3c2O)N2CCc3ccccc3C2)cc1 (configuration not stated)	ALDH1A1 inh inconclusive, HPGD inh 22µM
COc1ccc(Cn2nnnc2C(c2cccs2)N2CCN(c3ccccc3)CC2)cc1 (configuration not stated)	none
Cc1cc(C)nc(N/N=C/C2=C(N3CCOCC3)C(=C\c3ccc(Cl)cc3)/CC2)n1	ALDH1A1 inh 16µM
CC(C)(C)SCCNC(=O)/C=C/c1cccc([N+](=O)[O-])c1	ALDH1A1 inh 14.1µM
Cc1ccc(-c2nnc(NCc3ccccc3)c3ccccc23)cc1	PNC inhibitor inconclusive, HPGD inh 3.16µM
Cc1ccc(S(=O)(=O)Nc2cccc(Oc3cnccn3)c2)cc1	ALDH1A1 inh 7.9µM (no result: 12-hLO inh, PNC inhibitor, HPGD inh)
Cc1ccc(S(=O)(=O)Nc2ccc(S(=O)(=O)N3CCCC3)cc2)cc1	PNC inhibitor inconclusive, ALDH1A1 inh 0.562µM
O=C(COC(=O)c1cc[n+]([O-])cc1)Nc1ccc2c(c1)OCCO2	ALDH1A1 inh 14.1µM
O=C(NCc1nc2ccccc2[nH]1)c1ccc(Cl)c(S(=O)(=O)N2CCCC2)c1	PNC inhibitor inconclusive
